Several values for one entry are separate records, joined by “and”; a condition that tells them apart may be missing. Identical values can stand only once. Counter-ions that a name gives are not always drawn.
Columns and labels:
Experiment in all cases: cell viability relative to vehicle control; higher = less cytotoxic
Settings in all cases: 10 µM
K562 = test system: K562
Procedure, shortened: (§1)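 CRISPR-edited mutant clones and isogenic wild-type clones from four leukaemia lines were screened against Selleck bioactive, kinase and epigenetic probe libraries, with identity-inconsistent compounds excluded. Each compound was acoustically dispensed at a single 10 µM dose into 384-well plates holding 2000 cells in 50 µL medium per well. After 48 h the supernatant was removed and CellTiter-Glo luminescence was read. Viability was expressed as percent of the on-plate vehicle control and analysed in Genedata Screener.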

MARIMO = test system: MARIMO
Procedure, shortened: as §1

MOLM14 = test system: MOLM14
Procedure, shortened: as §1

OCI-AML2 = test system: OCI-AML2
Procedure, shortened: as §1

SMILES | cell viability (K562; SRSF2 genotype: SRSF2 P95H/wt) | cell viability (K562; SRSF2 genotype: SRSF2 wt/wt) | cell viability (MARIMO; SRSF2 genotype: SRSF2 P95H/wt) | cell viability (MARIMO; SRSF2 genotype: SRSF2 wt/wt) | cell viability (MOLM14; SRSF2 genotype: SRSF2 P95H/wt) | cell viability (MOLM14; SRSF2 genotype: SRSF2 wt/wt) | cell viability (OCI-AML2; SRSF2 genotype: P95H/wt) | cell viability (OCI-AML2; SRSF2 genotype: wt/wt)
CCC(=O)O[C@H]1CC[C@H]2[C@@H]3CC[C@H]4CC(=O)[C@H](C)C[C@]4(C)[C@H]3CC[C@]12C [Drostanolone Propionate] | 85.6% and 88.6% | 79.2% | 72.7% | 44.8% | 77.4% | 83.8% | 63.7% | 57.3%
COC1=C[C@@H]2[C@@H]3Cc4ccc(OC)c(O)c4[C@]2(CCN3C)CC1=O [Sinomenine (Cucoline)] | 103% and 95.1% | 90.5% | 97.9% | 96.2% | 89.9% | 97.3% | 95% | 97.8%
CN(C)C(=O)Oc1ccc[n+](C)c1 [Pyridostigmine Bromide (Mestinon)] | 93.7% and 96.7% | 95.9% | 93.5% | 98.7% | 96.6% | 94.3% | 93.2% | 97%
COc1ccc(C(CN(C)C)C2(O)CCCCC2)cc1 (stereo not drawn) [Venlafaxine HCl] | 99.9% | 98.7% | 95.8% | 99.7% | 96.9% | 98.6% | 99.8% | 107%
O=P1(N(CCCl)CCCl)NCCCO1 (stereo not drawn) [Cyclophosphamide monohydrate] | 105% and 103% | 108% | 94.6% | 106% | 99.2% | 102% | 100% | 106%
c1ccc2c(c1)[I+]c1ccccc1-2 [Diphenyleneiodonium chloride (DPI)] | 25.4% and 25.3% | 25% | 19.6% | 25.4% | 3.2% | 2.99% | 11.4% | 16.4%
CC(=O)O[C@H]1[C@H]2[C@@H](OC(=O)Cc3ccccc3)[C@@H](C)C[C@]2(OC(C)=O)C(=O)/C(C)=C/[C@@H]2[C@H](CC[C@@]13CO3)C2(C)C [Euphorbiasteroid] | 63.8% and 85.5% | 84.1% | 111% | 27.6% | 46.1% | 30.6% | 27.2% | 22.4%
CC(=O)OC1CN2CCC1CC2 (stereo not drawn) [Aceclidine HCl] | 99.8% and 104% | 100% | 104% | 112% | 104% | 106% | 102% | 105%
CC1=C[C@H]2Cc3[nH]c(=O)ccc3[C@]3(C1)NCCC[C@H]23 [Huperzine B] | 110% and 97% | 113% | 109% | 103% | 113% | 108% | 105% | 94.8%
O=C(c1ccccc1O)c1[nH]c(Cl)c(Cl)c1-n1c(C(=O)c2ccccc2O)cc(Cl)c1Cl [Marinopyrrole A (Maritoclax)] | 12.6% and 15.9% | 14.3% | 24.9% | 21.3% | 13.5% | 12.8% | 4.26% | 11.9%
CN(C)C1C(=O)C(C(N)=O)=C(O)C2(O)C(=O)C3=C(O)c4c(O)cccc4C(C)(O)C3CC12 (stereo not drawn) [Tetracycline hydrochloride] | 84.5% and 91.2% | 90.4% | 90.7% | 96.3% | 102% | 98.3% | 89.3% | 95.9%
CN(C)[C@@H]1C(=O)C(C(N)=O)=C(O)[C@@]2(O)C(=O)C3=C(O)c4c(O)cccc4[C@@](C)(O)[C@H]3[C@H](O)[C@@H]12 [Oxytetracycline (Terramycin)] | 86.7% and 82.8% | 85.9% | 90.8% | 87.4% | 87.5% | 88.3% | 84.5% | 90%
CC(C)N(CCNC(=O)CN1CCCC1=O)C(C)C [Pramiracetam] | 96.6% and 106% | 104% | 98.4% | 111% | 107% | 102% | 98.1% | 105%
Cc1cccc([C@H](C)c2c[nH]cn2)c1C [Dexmedetomidine] | 97.4% and 102% | 98.5% | 95.6% | 101% | 105% | 102% | 114% | 95.9%
COc1cc2c(cc1OC)[C@@H](Cc1ccc(O)c(Oc3cc4c(cc3OC)CCN(C)[C@@H]4Cc3ccc(O)cc3)c1)N(C)CC2.[O-][Cl+3]([O-])([O-])O [Liensinine perchlorate] | 76.2% and 65.4% | 65.4% | 55.5% | 66.8% | 50.4% | 56.1% | 51.5% | 45%
C[N+]1(C)CCCC(OC(=O)C(O)(c2ccccc2)c2ccccc2)C1 (stereo not drawn) [mepenzolate bromide] | 106% and 102% | 98.9% | 103% | 112% | 104% | 104% | 101% | 105%
CC(=O)Nc1ccc(OC[C@](C)(O)C(=O)Nc2ccc([N+](=O)[O-])c(C(F)(F)F)c2)cc1 [Andarine (GTX-007)] | 103% and 99% | 107% | 98.4% | 105% | 106% | 105% | 97.1% | 95.8%
COC(=O)C[C@](O)(CCC(C)(C)O)C(=O)O[C@@H]1C(OC)=C[C@]23CCCN2CCc2cc4c(cc2[C@H]13)OCO4 [Harringtonine] | 12.3% and 17.8% | 20.6% | 8.47% | 4.47% | 2.72% | 1% | 5.78% | 10.9%
O=c1ccc2ccc3occc3c2o1 [Isopsoralen] | 105% and 98.7% | 105% | 100% | 101% | 108% | 110% | 103% | 97%
CC[C@@]1(O)C(=O)OCc2c1cc1n(c2=O)Cc2cc3ccccc3nc2-1 [Camptothecin] | 27.3% and 26.7% | 21.8% | 5.71% | 3.67% | 3.1% | 1.35% | 3.26% | 3.91%
COc1ccc(C=O)cc1O [Isovanillin] | 105% and 103% | 103% | 108% | 108% | 106% | 101% | 104% | 98.2%

SMILES | cell viability (K562; SRSF2 genotype: SRSF2 P95H/wt) | cell viability (K562; SRSF2 genotype: SRSF2 wt/wt) | cell viability (MARIMO; SRSF2 genotype: SRSF2 P95H/wt) | cell viability (MARIMO; SRSF2 genotype: SRSF2 wt/wt) | cell viability (MOLM14; SRSF2 genotype: SRSF2 P95H/wt) | cell viability (MOLM14; SRSF2 genotype: SRSF2 wt/wt) | cell viability (OCI-AML2; SRSF2 genotype: P95H/wt) | cell viability (OCI-AML2; SRSF2 genotype: wt/wt)
CN1C2CC(O)CC1C1OC12 (stereo not drawn) [Scopine] | 100% and 97.1% | 95.5% | 101% | 103% | 97% | 100% | 93.6% | 106%
Cc1c([C@H](C)[C@@H]2NC[C@@H](C)C[C@H]2O)ccc2c1C[C@H]1[C@H]2CC=C2C[C@@H](O)CC[C@@]21C [Veratramine] | 73.9% and 73% | 75% | 64.7% | 64.5% | 81.1% | 89.6% | 47.1% | 62.9%
CCN(Cc1ccc(Cl)nc1)/C(=C/[N+](=O)[O-])NC [Nitenpyram] | 98.8% and 88.3% | 99.9% | 94.5% | 99% | 97.7% | 98.6% | 95.2% | 99.8%
O=C(O)CCCCCCCCCO [10-Hydroxydecanoic acid] | 99.2% and 97.8% | 100% | 97.8% | 101% | 97.9% | 99.3% | 99.4% | 92.7%
COC1CC(OC2CCC3(C)C(CCC45OC46CCC(C(C)=O)C6(C)C(OC(C)=O)C(OC(=O)c4ccccc4)C35)C2)OC(C)C1OC1OC(C)C(O)C(OC)C1O (stereo not drawn) [Tenacissoside I] | 92.5% and 93.1% | 93.8% | 88.2% | 100% | 91.9% | 92.5% | 95% | 106%
C=CCCCCCCCCC(=O)O[C@H]1CC[C@H]2[C@@H]3CCC4=CC(=O)C=C[C@]4(C)[C@H]3CC[C@]12C [Boldenone Undecylenate] | 100% and 92.8% | 95.7% | 86% | 89.2% | 57.4% | 26.7% | 38.1% | 36.7%
Cc1cccc([C@H](C)c2c[nH]cn2)c1C [Dexmedetomidine HCl (Precedex)] | 99.1% and 101% | 91% | 102% | 100% | 102% | 104% | 107% | 110%
C=C[C@H]1CN2CC[C@]3(C(=O)Nc4ccccc43)[C@@H]2C[C@@H]1/C(=C\OC)C(=O)OC [Corynoxeine] | 92.3% and 98.1% | 97.7% | 84.5% | 81.1% | 93.8% | 93.1% | 96% | 95.4%
CCC1(c2cccc(O)c2)CCCCN(C)C1 (stereo not drawn) [Meptazinol HCl] | 96.2% and 101% | 100% | 91% | 93.7% | 103% | 98.1% | 96.4% | 92.4%
OC(c1ccccc1)(c1ccccc1)C1CCNCC1 [Azacyclonol] | 93.7% and 92.3% | 95.1% | 85.4% | 94.4% | 94.7% | 97.8% | 89% | 94.5%
C[N+]1(C)[C@@H]2C[C@@H](OC(=O)[C@H](CO)c3ccccc3)C[C@H]1[C@@H]1O[C@@H]12 [Methscopolamine (Pamine)] | 97.7% and 84.7% | 82.5% | 79.5% | 87.8% | 82.4% | 84.1% | 83.2% | 84.8%
CCC(COC(=O)c1cc(OC)c(OC)c(OC)c1)(c1ccccc1)N(C)C (stereo not drawn) [Trimebutine] | 94.7% and 99.7% | 97.2% | 87.4% | 109% | 97.9% | 104% | 92.5% | 97.8%
CN(C)[C@@H]1C(=O)C(C(N)=O)=C(O)[C@@]2(O)C(=O)C3=C(O)c4c(O)ccc(Cl)c4[C@@](C)(O)[C@H]3C[C@@H]12 [Chlortetracycline HCl] | 106% and 108% | 107% | 105% | 108% | 105% | 105% | 102% | 103%
CCOC(=O)Nc1ccc(NCc2ccc(F)cc2)cc1N [Retigabine 2HCl] | 94.1% and 97.3% | 97.4% | 91.6% | 103% | 105% | 102% | 96.5% | 102%
CC[C@@H]1CN2CC[C@@]3(C(=O)Nc4ccccc43)[C@@H]2C[C@@H]1/C(=C\OC)C(=O)OC [Corynoxine] | 95.5% and 98.3% | 97.9% | 75.2% | 69.5% | 77.1% | 82.5% | 92.9% | 79.2%
N[C@@H]1C[C@H]1c1ccccc1 [Tranylcypromine (2-PCPA) HCl] | 109% and 112% | 115% | 98% | 107% | 97.7% | 97.5% | 94.1% | 85%
CCC12C=CCN3CC[C@@]4(c5ccc(OC)cc5N(C)[C@H]4[C@@](O)(C(=O)OC)[C@@H]1OC(C)=O)[C@@H]32 (stereo partly drawn) [Vindoline] | 96.8% and 99.8% | 99.4% | 101% | 107% | 105% | 105% | 103% | 116%
C/C(=C\c1csc(C)n1)[C@@H]1C[C@@H]2O[C@]2(C)CCC[C@H](C)[C@H](O)[C@@H](C)C(=O)C(C)(C)[C@@H](O)CC(=O)O1 [Patupilone (EPO906, Epothilone B)] | 29% and 37% | 39.4% | 7.88% | 6.51% | 8.36% | 2.95% | 6.03% | 11.7%
C/C(=C\c1csc(C)n1)[C@@H]1C[C@@H]2O[C@@H]2CCC[C@H](C)[C@H](O)[C@@H](C)C(=O)C(C)(C)[C@@H](O)CC(=O)O1 [Epothilone A] | 22.5% and 33% | 32.5% | 7.48% | 5.2% | 6.35% | 2.31% | 7.11% | 8.21%
CC(C)=CCC[C@](C)(O)[C@H]1CC[C@]2(C)[C@@H]1[C@H](O)C[C@@H]1[C@@]3(C)CC[C@H](O[C@@H]4O[C@H](CO)[C@@H](O)[C@H](O)[C@H]4O)C(C)(C)[C@@H]3CC[C@]12C [20S-Ginsenoside Rh2] | 98.1% and 92.1% | 105% | 104% | 106% | 103% | 106% | 97.4% | 96.2%

From the supplement of paper PMC10981050
